log2 fold change data for 37 targets are collected here from the supplement of paper PMC10849652.

Targets with a hit are over-represented here; the source holds about 7,900 in all. About 0.6% of all pairs of compound and target were hits. Values without a mark were called inactive.

Sequence of UniProt Q9BQY4 (Q9BQY4 whole entry, looked up): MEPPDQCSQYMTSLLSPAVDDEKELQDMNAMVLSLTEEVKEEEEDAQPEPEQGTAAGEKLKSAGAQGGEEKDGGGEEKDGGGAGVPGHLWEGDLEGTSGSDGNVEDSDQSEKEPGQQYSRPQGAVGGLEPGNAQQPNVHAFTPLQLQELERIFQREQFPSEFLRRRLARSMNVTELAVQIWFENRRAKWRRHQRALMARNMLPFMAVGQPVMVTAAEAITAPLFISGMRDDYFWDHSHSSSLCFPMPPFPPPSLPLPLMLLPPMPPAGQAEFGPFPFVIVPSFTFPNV
Sequence of UniProt Q96D15 (Q96D15 whole entry, looked up): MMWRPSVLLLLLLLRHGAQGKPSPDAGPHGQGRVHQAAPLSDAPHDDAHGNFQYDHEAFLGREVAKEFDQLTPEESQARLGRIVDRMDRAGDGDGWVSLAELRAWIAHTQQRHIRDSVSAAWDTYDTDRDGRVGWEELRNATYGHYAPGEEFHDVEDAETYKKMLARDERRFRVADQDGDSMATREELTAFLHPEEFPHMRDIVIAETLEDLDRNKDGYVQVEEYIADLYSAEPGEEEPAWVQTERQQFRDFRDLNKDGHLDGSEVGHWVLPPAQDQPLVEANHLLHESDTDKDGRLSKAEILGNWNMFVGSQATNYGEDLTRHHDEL
Sequence of UniProt Q8NBX0 (Q8NBX0 whole entry, looked up): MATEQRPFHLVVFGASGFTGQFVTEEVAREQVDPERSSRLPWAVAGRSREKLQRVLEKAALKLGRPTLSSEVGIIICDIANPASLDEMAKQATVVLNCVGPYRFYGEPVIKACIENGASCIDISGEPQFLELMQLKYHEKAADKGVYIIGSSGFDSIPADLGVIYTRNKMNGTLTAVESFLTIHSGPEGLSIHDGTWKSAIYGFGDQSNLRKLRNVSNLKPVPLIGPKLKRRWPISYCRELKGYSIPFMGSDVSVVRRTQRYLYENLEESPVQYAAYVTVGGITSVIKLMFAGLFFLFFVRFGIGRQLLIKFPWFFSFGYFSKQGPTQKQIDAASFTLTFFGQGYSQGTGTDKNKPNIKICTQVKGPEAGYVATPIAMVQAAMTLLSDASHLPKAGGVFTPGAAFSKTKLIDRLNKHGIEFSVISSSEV
Sequence of UniProt Q8N0T1 (Q8N0T1 whole entry, looked up): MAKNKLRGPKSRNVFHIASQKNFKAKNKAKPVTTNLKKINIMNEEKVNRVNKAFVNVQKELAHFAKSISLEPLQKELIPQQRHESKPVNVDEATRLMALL
Sequence of UniProt Q14498 (Q14498 whole entry, looked up): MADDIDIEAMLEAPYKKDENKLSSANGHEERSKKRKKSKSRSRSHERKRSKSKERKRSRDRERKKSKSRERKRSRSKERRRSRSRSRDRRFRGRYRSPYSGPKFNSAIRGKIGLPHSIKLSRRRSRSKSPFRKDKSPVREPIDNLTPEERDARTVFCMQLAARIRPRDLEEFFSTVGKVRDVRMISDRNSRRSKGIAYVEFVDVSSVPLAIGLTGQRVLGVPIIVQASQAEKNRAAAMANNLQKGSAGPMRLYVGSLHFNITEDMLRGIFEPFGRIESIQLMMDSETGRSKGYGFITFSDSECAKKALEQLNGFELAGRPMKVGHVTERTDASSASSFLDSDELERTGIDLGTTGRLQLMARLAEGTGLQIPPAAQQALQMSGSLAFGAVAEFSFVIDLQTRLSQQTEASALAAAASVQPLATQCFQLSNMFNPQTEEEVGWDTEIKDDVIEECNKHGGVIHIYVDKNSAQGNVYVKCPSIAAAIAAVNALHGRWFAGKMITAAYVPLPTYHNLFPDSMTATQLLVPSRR
Sequence of UniProt Q96T51 (Q96T51 whole entry, looked up): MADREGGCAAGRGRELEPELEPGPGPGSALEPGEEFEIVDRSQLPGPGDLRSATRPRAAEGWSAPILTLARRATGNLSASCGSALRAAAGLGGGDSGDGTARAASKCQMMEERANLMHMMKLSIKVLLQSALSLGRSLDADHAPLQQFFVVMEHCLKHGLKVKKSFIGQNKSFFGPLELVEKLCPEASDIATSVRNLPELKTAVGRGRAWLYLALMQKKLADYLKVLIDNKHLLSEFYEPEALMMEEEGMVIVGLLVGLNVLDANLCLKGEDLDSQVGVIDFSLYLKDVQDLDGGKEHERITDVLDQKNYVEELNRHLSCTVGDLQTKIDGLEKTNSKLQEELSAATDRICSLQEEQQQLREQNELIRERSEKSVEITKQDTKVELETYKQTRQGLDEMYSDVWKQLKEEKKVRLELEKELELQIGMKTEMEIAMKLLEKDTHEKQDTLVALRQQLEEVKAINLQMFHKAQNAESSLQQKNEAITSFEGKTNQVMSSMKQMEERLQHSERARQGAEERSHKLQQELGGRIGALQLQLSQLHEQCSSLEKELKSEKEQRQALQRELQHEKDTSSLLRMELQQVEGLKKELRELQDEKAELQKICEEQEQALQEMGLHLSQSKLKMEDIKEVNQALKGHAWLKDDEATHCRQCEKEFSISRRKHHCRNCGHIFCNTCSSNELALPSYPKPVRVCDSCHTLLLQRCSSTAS
Sequence of UniProt Q9BVS4 (Q9BVS4 whole entry, looked up): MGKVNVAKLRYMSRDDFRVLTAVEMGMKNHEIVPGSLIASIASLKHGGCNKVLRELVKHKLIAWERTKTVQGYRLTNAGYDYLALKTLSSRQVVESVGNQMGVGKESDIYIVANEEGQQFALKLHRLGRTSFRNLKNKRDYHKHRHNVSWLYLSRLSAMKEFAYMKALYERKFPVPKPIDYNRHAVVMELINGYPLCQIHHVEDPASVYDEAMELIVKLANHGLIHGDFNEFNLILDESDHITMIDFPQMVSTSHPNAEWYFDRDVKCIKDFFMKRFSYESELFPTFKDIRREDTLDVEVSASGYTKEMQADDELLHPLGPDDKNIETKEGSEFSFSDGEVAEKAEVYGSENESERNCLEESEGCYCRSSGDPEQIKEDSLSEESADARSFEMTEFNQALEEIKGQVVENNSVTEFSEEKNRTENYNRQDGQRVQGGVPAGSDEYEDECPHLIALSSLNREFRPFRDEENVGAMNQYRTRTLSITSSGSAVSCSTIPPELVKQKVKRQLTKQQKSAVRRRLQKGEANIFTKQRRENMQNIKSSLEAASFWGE
Sequence of UniProt Q9H6H4 (Q9H6H4 whole entry, looked up): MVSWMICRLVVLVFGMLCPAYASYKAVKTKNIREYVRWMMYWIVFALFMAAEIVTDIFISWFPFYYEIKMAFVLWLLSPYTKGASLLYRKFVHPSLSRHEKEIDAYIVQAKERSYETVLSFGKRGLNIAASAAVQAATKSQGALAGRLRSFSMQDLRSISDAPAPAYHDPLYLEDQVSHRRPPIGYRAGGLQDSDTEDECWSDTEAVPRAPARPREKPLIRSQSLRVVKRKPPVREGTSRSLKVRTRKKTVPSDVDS
Sequence of UniProt Q9BUV8 (Q9BUV8 whole entry, looked up): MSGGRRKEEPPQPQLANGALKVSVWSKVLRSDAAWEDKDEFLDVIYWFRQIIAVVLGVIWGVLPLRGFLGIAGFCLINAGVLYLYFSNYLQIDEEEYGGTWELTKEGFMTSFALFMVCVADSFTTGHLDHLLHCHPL
Sequence of UniProt Q15349 (Q15349 whole entry, looked up): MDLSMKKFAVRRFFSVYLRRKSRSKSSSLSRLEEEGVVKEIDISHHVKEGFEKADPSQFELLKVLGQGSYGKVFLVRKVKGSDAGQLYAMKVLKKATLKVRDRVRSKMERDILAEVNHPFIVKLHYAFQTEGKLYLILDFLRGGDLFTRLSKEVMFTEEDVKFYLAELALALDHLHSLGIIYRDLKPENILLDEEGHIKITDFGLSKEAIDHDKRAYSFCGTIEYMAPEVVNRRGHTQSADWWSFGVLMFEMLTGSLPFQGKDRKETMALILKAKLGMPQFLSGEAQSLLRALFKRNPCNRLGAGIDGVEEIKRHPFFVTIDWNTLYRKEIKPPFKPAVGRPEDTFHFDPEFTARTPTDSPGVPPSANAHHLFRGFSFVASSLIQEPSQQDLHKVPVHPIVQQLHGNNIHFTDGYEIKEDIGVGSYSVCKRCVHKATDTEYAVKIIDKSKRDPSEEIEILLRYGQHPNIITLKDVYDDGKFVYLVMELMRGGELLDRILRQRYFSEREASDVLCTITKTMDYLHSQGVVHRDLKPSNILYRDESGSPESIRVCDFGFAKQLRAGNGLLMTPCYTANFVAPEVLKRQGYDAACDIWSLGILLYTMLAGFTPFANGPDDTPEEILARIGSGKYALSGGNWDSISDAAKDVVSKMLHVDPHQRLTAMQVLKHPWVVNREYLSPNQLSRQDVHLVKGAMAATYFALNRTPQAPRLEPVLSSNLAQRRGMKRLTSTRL
Sequence of UniProt Q15287 (Q15287 whole entry, looked up): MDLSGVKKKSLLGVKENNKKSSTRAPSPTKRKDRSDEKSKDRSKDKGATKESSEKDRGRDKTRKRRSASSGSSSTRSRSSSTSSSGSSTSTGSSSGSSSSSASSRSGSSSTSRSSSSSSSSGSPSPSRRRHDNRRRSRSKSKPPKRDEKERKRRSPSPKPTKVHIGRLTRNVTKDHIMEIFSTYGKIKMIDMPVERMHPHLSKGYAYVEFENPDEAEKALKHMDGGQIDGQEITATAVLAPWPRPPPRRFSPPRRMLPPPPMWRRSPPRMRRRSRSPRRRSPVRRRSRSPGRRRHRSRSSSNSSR
Sequence of UniProt Q5VZM2 (Q5VZM2 whole entry, looked up): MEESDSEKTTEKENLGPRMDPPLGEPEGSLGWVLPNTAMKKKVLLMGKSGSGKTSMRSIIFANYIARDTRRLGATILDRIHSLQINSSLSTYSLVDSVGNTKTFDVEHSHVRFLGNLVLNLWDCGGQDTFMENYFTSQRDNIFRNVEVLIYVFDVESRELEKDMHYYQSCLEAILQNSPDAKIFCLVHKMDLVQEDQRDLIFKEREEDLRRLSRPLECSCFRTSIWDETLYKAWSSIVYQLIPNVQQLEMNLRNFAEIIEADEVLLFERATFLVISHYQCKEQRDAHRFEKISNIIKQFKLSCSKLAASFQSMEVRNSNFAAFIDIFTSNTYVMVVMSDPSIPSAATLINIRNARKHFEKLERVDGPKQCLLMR

Compound in the first assay: CC1=C2C(=CC=C1)N=C(N(C2=O)C3=CC=CC=C3C)CN4C=NC5=C(N=CN=C54)N
As to the kind of experiment: log2 fold change, soluble protein after heating vs DMSO (PISA); higher = thermal stabilisation; K562 cells, 10 uM, 30 min; active = over 0.2 and 3.5 SD of the protein, either way, in both replicates (recomputed). The procedure, abridged:
(§1)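 K562 cells at 2×10^6 cells/mL were treated with 10 μM compound for 30 min. Aliquots were heated for 3 min across 48°C-58°C, pooled, and extracted in PBS with 0.5% NP-40 at 4°C; soluble protein was the supernatant after 21,000xg for 90 min. Soluble protein was quantified by TMTpro 16plex LC-MS/MS with channel sums equalised, and reported as log2 fold change in thermal stability against DMSO controls, with values from duplicates.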
As for RRAGB (UniProt Q5VZM2), the log2 fold change was -0.088.
As to RIOK2 (UniProt Q9BVS4), the log2 fold change is -0.119.
Same read-out and setting: the same measure for RCOR3 isoform 3 (UniProt Q9P2K3): 0.111; for RAC1 (UniProt P63000): -0.111.
In the case of SEH1L isoform 1 (UniProt Q96EE3), the log2 fold change is -0.003.
Same read-out and setting: then RAB3D (UniProt O95716), with 0.007; and RBM25 (UniProt P49756), with 0.005; and RHOXF2 (UniProt Q9BQY4), with 0.024.
Same read-out and setting: the same measure for RPS13 (UniProt P62277): -0.246.
Same read-out and setting: the same measure for SENP6 (UniProt Q9GZR1): 0.048; for RCN3 (UniProt Q96D15): -0.061.
Turning to SAFB2 (UniProt Q14151), the log2 fold change is -0.103.
As for RMC1 (UniProt Q96DM3), the log2 fold change was 0.1.
Still for that read-out and setting: the same measure for RPS16 (UniProt P62249): -0.192.
Still for that read-out and setting: the same measure for RAPGEF4 (UniProt Q8WZA2): 0.268; for RNF187 (UniProt Q5TA31): -0.033; for SCCPDH (UniProt Q8NBX0): 0.002.
The same measure, in the same setting: then RBM8A (UniProt Q9Y5S9), with -0.062.
With RAB5IF isoform 5 (UniProt Q9BUV8), the log2 fold change was 0.024.
For RNPS1 (UniProt Q15287), the log2 fold change was 0.032.
Same read-out and setting: then RPS6KA2 isoform 2 (UniProt Q15349), with 0.087; and RTN4IP1 (UniProt Q8WWV3), with 0.999 (active); and RRAGC (UniProt Q9HB90), with 0.095.
Same read-out and setting: the same measure for RAB3IL1 (UniProt E9PK89): -0.107; for SCAF11 (UniProt Q99590): 0.021; for RPS27A (UniProt P62979): -0.281.
Still for that read-out and setting: the same measure for RBM39 (UniProt Q14498): -0.02; for RBIS (UniProt Q8N0T1): -0.02; for RPS3 (UniProt P23396): -0.127.
SHROOM2 (UniProt Q13796): the log2 fold change was 0.103.
On the same count and under the same terms, the same measure for SIRT2 (UniProt Q8IXJ6): 0.105; for ROR2 (UniProt Q01974): 0.023; for RUFY1 (UniProt Q96T51): 0.041.
Still for that read-out and setting: the same measure for REEP4 (UniProt Q9H6H4): -0.023; for RPS14 (UniProt P62263): -0.238; for SETD3 (UniProt Q86TU7): 0.061.
The same measure, in the same setting: the same measure for SCG3 (UniProt Q8WXD2): 0.09.

Compound in a further assay: Cc1sc2c(c1C)C(c1ccc(Cl)cc1)=N[C@@H](CC(=O)OC(C)(C)C)c1nnc(C)n1-2
The assay is described as above. The procedure, abridged: as §1
RRAGB (UniProt Q5VZM2): the log2 fold change is -0.01.
The same measure, in the same setting: the same measure for RIOK2 (UniProt Q9BVS4): 0.116; for RCOR3 isoform 3 (UniProt Q9P2K3): -0.06.
In the case of RAC1 (UniProt P63000), the log2 fold change is -0.098.
The same measure, in the same setting: then SEH1L isoform 1 (UniProt Q96EE3), with -0.014.
As to RAB3D (UniProt O95716), the log2 fold change is -0.082.
Still for that read-out and setting: then RBM25 (UniProt P49756), with 0.051; and RHOXF2 (UniProt Q9BQY4), with 0.012.
Same read-out and setting: then RPS13 (UniProt P62277), with 0.213.
Same read-out and setting: the same measure for SENP6 (UniProt Q9GZR1): 0.022; for RCN3 (UniProt Q96D15): -0.01; for SAFB2 (UniProt Q14151): 0.045.
Take RMC1 (UniProt Q96DM3): the log2 fold change is 0.019.
Still for that read-out and setting: then RPS16 (UniProt P62249), with 0.043.
Still for that read-out and setting: the same measure for RAPGEF4 (UniProt Q8WZA2): -0.028; for RNF187 (UniProt Q5TA31): -0.083.
Same read-out and setting: then SCCPDH (UniProt Q8NBX0), with -0.003.
For RBM8A (UniProt Q9Y5S9), the log2 fold change was 0.029.
Same read-out and setting: then RAB5IF isoform 5 (UniProt Q9BUV8), with -0.08; and RNPS1 (UniProt Q15287), with 0.119.
On the same count and under the same terms, then RPS6KA2 isoform 2 (UniProt Q15349), with -0.015; and RTN4IP1 (UniProt Q8WWV3), with -0.051.
As to RRAGC (UniProt Q9HB90), the log2 fold change is -0.041.
RAB3IL1 (UniProt E9PK89): the log2 fold change is 0.15.
Same read-out and setting: then SCAF11 (UniProt Q99590), with 0.064.
Same read-out and setting: then RPS27A (UniProt P62979), with 0.108; and RBM39 (UniProt Q14498), with 0.019; and RBIS (UniProt Q8N0T1), with 0.101.
Still for that read-out and setting: the same measure for RPS3 (UniProt P23396): 0.083; for SHROOM2 (UniProt Q13796): -0.008; for SIRT2 (UniProt Q8IXJ6): 0.093.
As to ROR2 (UniProt Q01974), the log2 fold change is -0.048.
On the same count and under the same terms, the same measure for RUFY1 (UniProt Q96T51): 0.002; for REEP4 (UniProt Q9H6H4): 0.081.
Same read-out and setting: then RPS14 (UniProt P62263), with 0.078; and SETD3 (UniProt Q86TU7), with 0.021; and SCG3 (UniProt Q8WXD2), with 0.
